Measurements taken from PubChem BioAssay (NCI).
This is part of a sample that, as a whole, favours compounds with a hit. Of some 79,000 tested, about 15% had one in any assay. Values without a mark were called inactive. No stated cut-off is given here; in the data, active means growth inhibition above about 70%; inactive means the rest.

assay: NCI Yeast Anticancer Drug Screen. Data for the mec2-1 strain (AID 157); details: S. cerevisiae mec2-1 strain, at 50.0 µM, active compounds read high
Method in brief: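 Each compound was tested on mec2-1 yeast, a strain altered in DNA damage repair or cell cycle control. Growth inhibition is reported relative to vehicle.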

Which growth inhibition does the source give for Cc1cc2nc(C(C)(C)O)[nH]c2cc1C here?
The growth inhibition was -4.8%.

Which growth inhibition does the source give for COc1cc(/C=N\N=C(/C)c2ccc(C)cc2C)cc(OC)c1OC here?
Its growth inhibition is 23.1%.

With N/N=C(\c1nc2ccc([N+](=O)[O-])cc2[nH]c1=O)C(O)c1ccc(Cl)c(Cl)c1 (stereo unspecified) as the compound, how does the growth inhibition read?
The growth inhibition was -6.65%.

With O=C(c1ccccc1)C(c1ccccc1)(c1ccccc1)c1ccccc1 as the compound, how does the growth inhibition read?
Its growth inhibition is 6.2%.

With CN(C)C(=S)N(C)C as the compound, how does the growth inhibition read?
The growth inhibition was -33%.

Which growth inhibition does the source give for C=CCCCC1CCCNC1=O (stereo unspecified) here?
Its growth inhibition is 10.2%.

Which growth inhibition does the source give for CC(Cl)C(O)C#N (stereo unspecified) here?
Its growth inhibition is -3.35%.

For O=c1cc(-c2ccc(O)cc2)oc2cc(O)cc(O)c12, which growth inhibition is on record?
The growth inhibition was -5.65%.

With CC1(C)O[C@H]2Cn3c(c(C#N)c4ccccc43)[C@H]2O1 as the compound, how does the growth inhibition read?
Its growth inhibition is -38.4%.

Which growth inhibition does the source give for CSc1cnc2ccccc2c1Sc1c[nH]c2ccccc2c1=O here?
The growth inhibition was 3.65%.

Which growth inhibition does the source give for N#Cc1c(Br)n(C2OC(CO)C(O)C2O)c2ncncc12 (stereo unspecified) here?
Its growth inhibition is 7.5%.

assay: NCI Yeast Anticancer Drug Screen. Data for the sgs1 mgt1 strain (AID 161);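 further: 0% = growth of cultures given vehicle only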; details: S. cerevisiae sgs1 mgt1 strain, at 50.0 µM, active compounds read high
Method in brief: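 Read-out: growth inhibition vs vehicle controls. Cells: mutant yeast strain deficient in DNA damage repair.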

With Cc1cnc(N)s1 as the compound, how does the growth inhibition read?
The growth inhibition was -7.8%.

With Cc1cc(O)c(/C=N/C(=S)NCCc2ccccc2)c(=O)o1 as the compound, how does the growth inhibition read?
The growth inhibition was -9.5%.

Which growth inhibition does the source give for O=C(Nc1cccc([N+](=O)[O-])c1)OCC#CCOC(=O)Nc1cccc([N+](=O)[O-])c1 here?
The growth inhibition was 13.7%.

With COC(=O)/C(=N\NC(=S)NN)C(C(=O)C(=O)Nc1ccccc1C(N)=O)c1nc2ccccc2[nH]c1=O (stereo unspecified) as the compound, how does the growth inhibition read?
The growth inhibition was 14.9%.

Which growth inhibition does the source give for CC(=O)Oc1ccc(C(c2ccc(OC(C)=O)cc2)c2ccccn2)cc1 here?
The growth inhibition was -9.25%.

With C[S+](C)N(c1ccccc1)C(C)(C)C as the compound, how does the growth inhibition read?
The growth inhibition was -0.45%.

Which growth inhibition does the source give for N/C=N/OCc1ccccc1 here?
The growth inhibition was 9%.

For CCCCCC(=O)Oc1ccccc1OC, which growth inhibition is on record?
Its growth inhibition is 1.15%.

With Cc1cc(C)n2nc3c4ccsc4ncc3c2n1 as the compound, how does the growth inhibition read?
The growth inhibition was -15.9%.

With CC1=CC=CC(C)(C)C(=O)C1=O as the compound, how does the growth inhibition read?
The growth inhibition was -12.8%.

Which growth inhibition does the source give for CC1(C)NNC(=S)NC1=O here?
The growth inhibition was -7.65%.

Which growth inhibition does the source give for Oc1cccnc1CN1CCOCC1 here?
The growth inhibition was -12.6%.

With Cc1cc(C)c(C(=O)O)c(C)c1Br as the compound, how does the growth inhibition read?
Its growth inhibition is -4.85%.

For CNc1ccn(C2OC(CO)C(O)C2O)c(=O)n1 (stereo unspecified), which growth inhibition is on record?
Its growth inhibition is -2.05%.

Which growth inhibition does the source give for O=C(c1ccc(Cl)cc1)C(c1ccccc1)N1CCCCC1 (stereo unspecified) here?
Its growth inhibition is -0.1%.

For Nc1nnc2nc(CC(=O)c3ccc(F)cc3)c(CC(=O)c3ccc(F)cc3)nn12, which growth inhibition is on record?
Its growth inhibition is 6.6%.

With Oc1ccc2c(c1)c1ccccc1c1ncccc21 as the compound, how does the growth inhibition read?
Its growth inhibition is 43.6%.

For COC1(C)CNc2ccccc2C(=O)N1 (stereo unspecified), which growth inhibition is on record?
Its growth inhibition is 22.9%.

With CCN(CC)CCCNc1ccnc2ccc(Cl)cc12 as the compound, how does the growth inhibition read?
Its growth inhibition is 5.45%.

Which growth inhibition does the source give for O=C(NC(=O)c1ccccc1[N+](=O)[O-])Nc1ccc(Oc2ncc(Cl)cn2)c(C(F)(F)F)c1 here?
The growth inhibition was 7.4%.

For CC(C#N)N(C)c1c([N+](=O)[O-])c(=O)n(C)c(=O)n1C (stereo unspecified), which growth inhibition is on record?
Its growth inhibition is -5.4%.

Which growth inhibition does the source give for Cc1nc(-c2ccccc2)nc2c1nc(Cc1ccc(Cl)cc1)n2Nc1ccccc1 here?
Its growth inhibition is 1.6%.

Which growth inhibition does the source give for C[C@@]1(Cc2ccccc2)C(=O)N2[C@@H](CO)C(c3ccccc3)O[C@]2(C)c2ccccc21 (stereo partly specified) here?
Its growth inhibition is -14.7%.

Which growth inhibition does the source give for CN(C)c1ccc(/C=C(\C#N)c2ccccc2Br)cc1 here?
The growth inhibition was 15.7%.

Which growth inhibition does the source give for NCC(=O)NC1CCCCC1 here?
The growth inhibition was -8.45%.

With NNC(=Nc1ccccc1)SCc1ccccc1 as the compound, how does the growth inhibition read?
Its growth inhibition is 23.4%.

Which growth inhibition does the source give for C/C(=N/NC(N)=O)c1ccc(C)o1 here?
Its growth inhibition is -4.4%.

With CNCC(OC)OC as the compound, how does the growth inhibition read?
The growth inhibition was 4.85%.

Which growth inhibition does the source give for Cc1c[nH]c(=O)n(CC(=O)C2(O)CCC3C4CCC5=CC(=O)CCC5(C)C4CCC32C)c1=O (stereo unspecified) here?
Its growth inhibition is -10.9%.

For Cc1cc2nc(C(C)(C)O)[nH]c2cc1C, which growth inhibition is on record?
The growth inhibition was 2.8%.

With COc1cc(/C=N\N=C(/C)c2ccc(C)cc2C)cc(OC)c1OC as the compound, how does the growth inhibition read?
The growth inhibition was 24.8%.

Which growth inhibition does the source give for N/N=C(\c1nc2ccc([N+](=O)[O-])cc2[nH]c1=O)C(O)c1ccc(Cl)c(Cl)c1 (stereo unspecified) here?
The growth inhibition was -11.1%.

Which growth inhibition does the source give for O=C(c1ccccc1)C(c1ccccc1)(c1ccccc1)c1ccccc1 here?
The growth inhibition was -17.3%.

For CN(C)C(=S)N(C)C, which growth inhibition is on record?
The growth inhibition was -17.4%.

Which growth inhibition does the source give for C=CCCCC1CCCNC1=O (stereo unspecified) here?
The growth inhibition was -8.2%.

With CC(Cl)C(O)C#N (stereo unspecified) as the compound, how does the growth inhibition read?
Its growth inhibition is -10.8%.

Which growth inhibition does the source give for O=c1cc(-c2ccc(O)cc2)oc2cc(O)cc(O)c12 here?
Its growth inhibition is -8.45%.

With CC1(C)O[C@H]2Cn3c(c(C#N)c4ccccc43)[C@H]2O1 as the compound, how does the growth inhibition read?
The growth inhibition was 15.8%.

Which growth inhibition does the source give for CSc1cnc2ccccc2c1Sc1c[nH]c2ccccc2c1=O here?
Its growth inhibition is 1.15%.

Which growth inhibition does the source give for N#Cc1c(Br)n(C2OC(CO)C(O)C2O)c2ncncc12 (stereo unspecified) here?
Its growth inhibition is 1.55%.

assay: NCI Yeast Anticancer Drug Screen. Data for the cln2 rad14 strain (AID 165);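 further: 0% = growth equal to vehicle treated cultures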; details: S. cerevisiae cln2 rad14 strain, at 50.0 µM, active compounds read high
Method in brief: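 Test compounds were added to cln2 rad14 yeast cultures; inhibition of growth was then determined by comparison with vehicle treatment.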

For Cc1cnc(N)s1, which growth inhibition is on record?
The growth inhibition was -24.7%.

Which growth inhibition does the source give for Cc1cc(O)c(/C=N/C(=S)NCCc2ccccc2)c(=O)o1 here?
Its growth inhibition is 10.3%.

Which growth inhibition does the source give for O=C(Nc1cccc([N+](=O)[O-])c1)OCC#CCOC(=O)Nc1cccc([N+](=O)[O-])c1 here?
Its growth inhibition is 11.8%.

For COC(=O)/C(=N\NC(=S)NN)C(C(=O)C(=O)Nc1ccccc1C(N)=O)c1nc2ccccc2[nH]c1=O (stereo unspecified), which growth inhibition is on record?
The growth inhibition was -42.5%.

Which growth inhibition does the source give for CC(=O)Oc1ccc(C(c2ccc(OC(C)=O)cc2)c2ccccn2)cc1 here?
The growth inhibition was -62.4%.

For C[S+](C)N(c1ccccc1)C(C)(C)C, which growth inhibition is on record?
Its growth inhibition is -17.4%.

With N/C=N/OCc1ccccc1 as the compound, how does the growth inhibition read?
Its growth inhibition is 4.7%.

With CCCCCC(=O)Oc1ccccc1OC as the compound, how does the growth inhibition read?
Its growth inhibition is -29.4%.

For Cc1cc(C)n2nc3c4ccsc4ncc3c2n1, which growth inhibition is on record?
Its growth inhibition is 2.45%.

Which growth inhibition does the source give for CC1=CC=CC(C)(C)C(=O)C1=O here?
The growth inhibition was -18.9%.

For CC1(C)NNC(=S)NC1=O, which growth inhibition is on record?
The growth inhibition was 17.1%.

With Oc1cccnc1CN1CCOCC1 as the compound, how does the growth inhibition read?
The growth inhibition was 8.8%.

For Cc1cc(C)c(C(=O)O)c(C)c1Br, which growth inhibition is on record?
Its growth inhibition is -34.6%.

With CNc1ccn(C2OC(CO)C(O)C2O)c(=O)n1 (stereo unspecified) as the compound, how does the growth inhibition read?
Its growth inhibition is 11.9%.

Which growth inhibition does the source give for O=C(c1ccc(Cl)cc1)C(c1ccccc1)N1CCCCC1 (stereo unspecified) here?
The growth inhibition was -45.8%.

For Nc1nnc2nc(CC(=O)c3ccc(F)cc3)c(CC(=O)c3ccc(F)cc3)nn12, which growth inhibition is on record?
Its growth inhibition is -2.7%.

For Oc1ccc2c(c1)c1ccccc1c1ncccc21, which growth inhibition is on record?
Its growth inhibition is 3.7%.

For COC1(C)CNc2ccccc2C(=O)N1 (stereo unspecified), which growth inhibition is on record?
Its growth inhibition is 19.1%.

For CCN(CC)CCCNc1ccnc2ccc(Cl)cc12, which growth inhibition is on record?
Its growth inhibition is -17.9%.

Which growth inhibition does the source give for O=C(NC(=O)c1ccccc1[N+](=O)[O-])Nc1ccc(Oc2ncc(Cl)cn2)c(C(F)(F)F)c1 here?
The growth inhibition was -17.1%.

For CC(C#N)N(C)c1c([N+](=O)[O-])c(=O)n(C)c(=O)n1C (stereo unspecified), which growth inhibition is on record?
Its growth inhibition is -14.9%.

With Cc1nc(-c2ccccc2)nc2c1nc(Cc1ccc(Cl)cc1)n2Nc1ccccc1 as the compound, how does the growth inhibition read?
The growth inhibition was -5.75%.

Which growth inhibition does the source give for C[C@@]1(Cc2ccccc2)C(=O)N2[C@@H](CO)C(c3ccccc3)O[C@]2(C)c2ccccc21 (stereo partly specified) here?
The growth inhibition was -6.05%.

Which growth inhibition does the source give for CN(C)c1ccc(/C=C(\C#N)c2ccccc2Br)cc1 here?
Its growth inhibition is -28.2%.

Which growth inhibition does the source give for NCC(=O)NC1CCCCC1 here?
The growth inhibition was 25.4%.

For NNC(=Nc1ccccc1)SCc1ccccc1, which growth inhibition is on record?
Its growth inhibition is 7.75%.

With C/C(=N/NC(N)=O)c1ccc(C)o1 as the compound, how does the growth inhibition read?
The growth inhibition was -0.75%.

Which growth inhibition does the source give for CNCC(OC)OC here?
Its growth inhibition is 16.1%.

With Cc1c[nH]c(=O)n(CC(=O)C2(O)CCC3C4CCC5=CC(=O)CCC5(C)C4CCC32C)c1=O (stereo unspecified) as the compound, how does the growth inhibition read?
The growth inhibition was 13.2%.

With Cc1cc2nc(C(C)(C)O)[nH]c2cc1C as the compound, how does the growth inhibition read?
The growth inhibition was 8.2%.

For COc1cc(/C=N\N=C(/C)c2ccc(C)cc2C)cc(OC)c1OC, which growth inhibition is on record?
Its growth inhibition is 22.9%.

Which growth inhibition does the source give for N/N=C(\c1nc2ccc([N+](=O)[O-])cc2[nH]c1=O)C(O)c1ccc(Cl)c(Cl)c1 (stereo unspecified) here?
Its growth inhibition is -12.7%.

With O=C(c1ccccc1)C(c1ccccc1)(c1ccccc1)c1ccccc1 as the compound, how does the growth inhibition read?
The growth inhibition was -30%.

With CN(C)C(=S)N(C)C as the compound, how does the growth inhibition read?
The growth inhibition was 0.45%.

For C=CCCCC1CCCNC1=O (stereo unspecified), which growth inhibition is on record?
The growth inhibition was 8.1%.

Which growth inhibition does the source give for CC(Cl)C(O)C#N (stereo unspecified) here?
The growth inhibition was -8.2%.

With O=c1cc(-c2ccc(O)cc2)oc2cc(O)cc(O)c12 as the compound, how does the growth inhibition read?
Its growth inhibition is -43.5%.

Which growth inhibition does the source give for CC1(C)O[C@H]2Cn3c(c(C#N)c4ccccc43)[C@H]2O1 here?
The growth inhibition was -11.1%.

Which growth inhibition does the source give for CSc1cnc2ccccc2c1Sc1c[nH]c2ccccc2c1=O here?
Its growth inhibition is 11.8%.

With N#Cc1c(Br)n(C2OC(CO)C(O)C2O)c2ncncc12 (stereo unspecified) as the compound, how does the growth inhibition read?
Its growth inhibition is -0.05%.
